In article PMC8384837, “Expanding the binding specificity for RNA recognition by a PUF domain”:

Key:
Experiment in all cases: yeast three-hybrid, YBZ-1, SC-Leu-His + 0.5 mM 3-AT, 4 days
Conditions in all cases: tags: N-Gal4 AD-HA kept; label: inside an RPR1-promoter hybrid RNA with tandem MS2 sites; ssRNA
PUM1 PUF domain R4-LHS = PUM1 PUF domain R4-LHS (Homo sapiens, UniProt Q14671 828-1176, N971L;Q975S)
Summary of the method: (§1)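 The interaction score is the log change in how often each variant appears, from input to selection. Frequencies came from PCR-amplified, Illumina-sequenced repeat regions of Pumilio-1 PUF domain libraries grown in strain YBZ-1 (LexA–MS2 coat fusion, HIS3 reporter) alongside matching RNA elements. Input plates were SC-Leu and selection plates were SC-Leu-His + 0.5 mM 3-AT, each for four days, and the log2 calculation used a pseudocount of 1 where a variant was absent.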

PUM1 PUF domain R8-MYW = PUM1 PUF domain R8-MYW (Homo sapiens, UniProt Q14671 828-1176, N1122M;Q1126W)
Summary of the method: as §1

PUM1 PUF domain R1-RMQ = PUM1 PUF domain R1-RMQ (Homo sapiens, UniProt Q14671 828-1176, S863R;R864M)
Summary of the method: as §1

PUM1 PUF domain R6-TWV = target: T1, PUM1 PUF domain R6-TWV (Homo sapiens, UniProt Q14671 828-1176, N1043T;Y1044W;Q1047V)
T1 sequence: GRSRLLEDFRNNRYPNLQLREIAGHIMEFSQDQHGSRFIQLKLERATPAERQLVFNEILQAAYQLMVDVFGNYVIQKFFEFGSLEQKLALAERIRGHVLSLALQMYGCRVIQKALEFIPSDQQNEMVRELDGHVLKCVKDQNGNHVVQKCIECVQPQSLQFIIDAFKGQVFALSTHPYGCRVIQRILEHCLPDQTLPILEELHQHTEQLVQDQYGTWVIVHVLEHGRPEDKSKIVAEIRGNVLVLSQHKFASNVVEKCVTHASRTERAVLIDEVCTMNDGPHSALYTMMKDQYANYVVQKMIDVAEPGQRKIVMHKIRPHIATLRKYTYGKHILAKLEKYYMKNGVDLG
Summary of the method: as §1

PUM1 PUF domain R5-KGW = PUM1 PUF domain R5-KGW (Homo sapiens, UniProt Q14671 828-1176, C1007K;R1008G;Q1011W)
Summary of the method: as §1

PUM1 PUF domain R5-RYK = PUM1 PUF domain R5-RYK (Homo sapiens, UniProt Q14671 828-1176, C1007R;R1008Y;Q1011K)
Summary of the method: as §1

PUM1 PUF domain R5-SLH = PUM1 PUF domain R5-SLH (Homo sapiens, UniProt Q14671 828-1176, C1007S;R1008L;Q1011H)
Summary of the method: as §1

PUM1 PUF domain R3-ERS = PUM1 PUF domain R3-ERS (Homo sapiens, UniProt Q14671 828-1176, C935E;Q939S)
Summary of the method: as §1

Sequence: GGCUAGAACUAGUGGAUCCCCCGGCGCCCGGCGGCUCGAGCCCGGGUAAGUGUAUAUAGUCUGCAUGCCGCCGGGCGCCAUGCCUGCAGGUCGACUCUAGAAAACAUG
- binding signal (PUM1 PUF domain R4-LHS): 3.86 log2 enrichment (interaction score)

Sequence: GGCUAGAACUAGUGGAUCCCCCGGCGCCCGGCGGCUCGAGCCCGGGUAAGCGUAAAUAGUCUGCAUGCCGCCGGGCGCCAUGCCUGCAGGUCGACUCUAGAAAACAUG
- binding signal (PUM1 PUF domain R8-MYW): 2.44 log2 enrichment (interaction score)

Sequence: GGCUAGAACUAGUGGAUCCCCCGGCGCCCGGCGGCUCGAGCCCGGGUAAGUGUAAAUCGUCUGCAUGCCGCCGGGCGCCAUGCCUGCAGGUCGACUCUAGAAAACAUG
- binding signal (PUM1 PUF domain R1-RMQ): 5.34 log2 enrichment (interaction score)

Sequence: GGCUAGAACUAGUGGAUCCCCCGGCGCCCGGCGGCUCGAGCCCGGGUAAGUGAAAAUAGUCUGCAUGCCGCCGGGCGCCAUGCCUGCAGGUCGACUCUAGAAAACAUG
- binding signal (PUM1 PUF domain R6-TWV): 2.6 log2 enrichment (interaction score)

Sequence: GGCUAGAACUAGUGGAUCCCCCGGCGCCCGGCGGCUCGAGCCCGGGUAAGUGUCAAUAGUCUGCAUGCCGCCGGGCGCCAUGCCUGCAGGUCGACUCUAGAAAACAUG
- binding signal (PUM1 PUF domain R5-KGW): 3.14 log2 enrichment (interaction score)
- binding signal (PUM1 PUF domain R5-RYK): 4.4 log2 enrichment (interaction score)

Sequence: GGCUAGAACUAGUGGAUCCCCCGGCGCCCGGCGGCUCGAGCCCGGGUAAGUGUGAAUAGUCUGCAUGCCGCCGGGCGCCAUGCCUGCAGGUCGACUCUAGAAAACAUG
- binding signal (PUM1 PUF domain R5-SLH): 3.2 log2 enrichment (interaction score)

Sequence: GGCUAGAACUAGUGGAUCCCCCGGCGCCCGGCGGCUCGAGCCCGGGUAAGUGUAAAUAGUCUGCAUGCCGCCGGGCGCCAUGCCUGCAGGUCGACUCUAGAAAACAUG
- binding signal (PUM1 PUF domain R5-RYK): 3.8 log2 enrichment (interaction score)

Sequence: GGCUAGAACUAGUGGAUCCCCCGGCGCCCGGCGGCUCGAGCCCGGGUAAGUGUAAGUAGUCUGCAUGCCGCCGGGCGCCAUGCCUGCAGGUCGACUCUAGAAAACAUG
- binding signal (PUM1 PUF domain R3-ERS): 2.54 log2 enrichment (interaction score)
